Values joined by “and” are separate entries in the source; they are usually repeats but may differ in a detail not shown here. Equal entries are not always repeated. This is part of a sample that, as a whole, favours compounds with a hit. Of some 83,000 tested, about 20% had one in any assay.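 In brief: 96-well plates, 48 h treatment, single concentration, percent growth endpoint.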 Active and inactive are the calls of the source. The calls were made as follows: active = growth percent below 10; inactive = the rest.
What follows are compounds tested on MALME-3M melanoma (assay: NCI-60 one-dose screen, 48 h (100 = growth as untreated, 0 = no growth, -100 = all killed)). Conditions: 10 µM.
`Cn1ncc2cc3c(Nc4ccc(Cl)cc4)cccc3nc21` was tested, and the growth was 122% (inactive). For `O=Nc1ccc(Nc2ccccc2)cc1`, the growth was 104% (inactive). With `CCC(C)(c1ccc(O)c(C)c1)c1ccc(O)c(C)c1` the growth was 219% (inactive). `O=C1c2ccccc2CCC1(Br)Br` was tested, and the growth was -45.8% (active). With `C=C1N(C)c2ccc(Cl)cc2C1(C)C` the growth was 66% (inactive). `O=c1[nH]cc(/C=N\Nc2ccccc2)c(=O)[nH]1` was tested, and the growth was 84.4% (inactive). With `Cc1cc(Cl)ccc1NC(=O)/C(Cl)=C1/Sc2ccccc2NC1=O` the growth was 109% (inactive). In the case of `CN(C)CCNc1cccc2sc3ccc(O)cc3c(=O)c12`, the growth is reported as 1.1% (active). In the case of `N#CC(=C1C=CC(=NO)C=C1)c1ccccc1`, the growth is reported as 59.1% (inactive). With `CCOC(=O)[C@]1(Br)CC[C@@]1(Br)C(=O)OCC` the growth was 75.4% (inactive). With `O=C(CNS(=O)(=O)Cc1ccccc1)NNc1ccccc1` the growth was 91.3% (inactive). For `COc1cccc(C(c2cc3c(cc2O)OCO3)N2CCOCC2)c1OC` (stereo unspecified), the growth was 99.2% (inactive). In the case of `N#C/C(=C/N1C(=O)/C(=C/c2ccc([N+](=O)[O-])cc2)SC1=S)c1nc2ccccc2s1`, the growth is reported as 111% (inactive). `Nc1nc(N)c2cc(Sc3ccc4ccccc4c3)ccc2n1` was tested, and the growth was 53% (inactive). In the case of `O=C1c2cccc3cc([N+](=O)[O-])cc(c23)C(=O)N1CCN1CCCC1`, the growth is reported as -26.4% (active). With `O=S(=O)(c1cc(Cl)ccc1O)c1cc(Cl)ccc1O` the growth was 95.7% (inactive). With `COc1cc(N)ccc1Nc1c2ccccc2nc2ccccc12` the growth was 95.7% (inactive). `O=C1C=CC(=O)N1c1ccc(N2C(=O)C=CC2=O)cc1` was tested, and the growth was 85.7% (inactive). In the case of `CCC(=O)Oc1ccc(/C=N/NC(N)=S)nc1`, the growth is reported as 59% (inactive). With `O=[N+]([O-])c1cc(S(=O)(=O)Nc2ccccc2)ccc1Cl` the growth was 105% (inactive). In the case of `Cn1c2nc3ccccc3c-2nc2ccccc21`, the growth is reported as 116% (inactive) and 115% (inactive).

Each compound was assayed on MDA-MB-231 breast in the same assay as above. Conditions: 10 µM.
In the case of `Cn1ncc2cc3c(Nc4ccc(Cl)cc4)cccc3nc21`, the growth is reported as 81.7% (inactive). For `O=Nc1ccc(Nc2ccccc2)cc1`, the growth was 62.5% (inactive). `CCC(C)(c1ccc(O)c(C)c1)c1ccc(O)c(C)c1` was tested, and the growth was 85% (inactive). For `O=C1c2ccccc2CCC1(Br)Br`, the growth was -1.14% (active). With `C=C1N(C)c2ccc(Cl)cc2C1(C)C` the growth was 82.7% (inactive). For `O=c1[nH]cc(/C=N\Nc2ccccc2)c(=O)[nH]1`, the growth was 63.9% (inactive). In the case of `Cc1cc(Cl)ccc1NC(=O)/C(Cl)=C1/Sc2ccccc2NC1=O`, the growth is reported as 80.4% (inactive). In the case of `CN(C)CCNc1cccc2sc3ccc(O)cc3c(=O)c12`, the growth is reported as 47.2% (inactive). `N#CC(=C1C=CC(=NO)C=C1)c1ccccc1` was tested, and the growth was -4.14% (active). With `CCOC(=O)[C@]1(Br)CC[C@@]1(Br)C(=O)OCC` the growth was 99.4% (inactive). With `COc1cccc(C(c2cc3c(cc2O)OCO3)N2CCOCC2)c1OC` (stereo unspecified) the growth was 97.7% (inactive). For `N#C/C(=C/N1C(=O)/C(=C/c2ccc([N+](=O)[O-])cc2)SC1=S)c1nc2ccccc2s1`, the growth was 73.6% (inactive). In the case of `Nc1nc(N)c2cc(Sc3ccc4ccccc4c3)ccc2n1`, the growth is reported as 40.2% (inactive). In the case of `O=C1c2cccc3cc([N+](=O)[O-])cc(c23)C(=O)N1CCN1CCCC1`, the growth is reported as 20.6% (inactive). For `O=S(=O)(c1cc(Cl)ccc1O)c1cc(Cl)ccc1O`, the growth was 95.4% (inactive). With `COc1cc(N)ccc1Nc1c2ccccc2nc2ccccc12` the growth was 56.4% (inactive). In the case of `O=C1C=CC(=O)N1c1ccc(N2C(=O)C=CC2=O)cc1`, the growth is reported as 115% (inactive). For `CCC(=O)Oc1ccc(/C=N/NC(N)=S)nc1`, the growth was 63.4% (inactive). With `O=[N+]([O-])c1cc(S(=O)(=O)Nc2ccccc2)ccc1Cl` the growth was 110% (inactive). `Cn1c2nc3ccccc3c-2nc2ccccc21` was tested, and the growth was 79.9% (inactive) and 83.8% (inactive).

From PubChem BioAssay (NCI)
